This note sets out measurements from the supplement of paper PMC6555819.

For the first experiment, the system named is PPARg:RXRa 270nM:90nM, anti-RXR (NR concentration 270 nM, RXRa partner concentration 90 nM). Briefly: PBM binding z-score (relative to random genomic background probes); higher = stronger binding; sequences stand for … in GC…GCGATTGACAGCGTAGAATGAAGG
The method in brief: (§1)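 The probes on custom Agilent 4×180K protein-binding microarrays were double-stranded, with 34-nt variable regions bearing direct-repeat seeds, single-nucleotide variants, half-site ablations and random human genomic background sequences. Incubation lasted 1 h with ligand-free nuclear receptor dimers in PBS pH 7.4, 2% milk, 0.02% Triton X-100, 1 mM DTT, 0.2 mg/mL BSA and 0.4 mg/ml salmon testes DNA. Antibodies against each partner (one per run) detected bound dimers, and fluorescence scans were regression-normalized. Binding z-scores take the random background probes as reference.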
With CTACCAAGGTGGACAAGGTCGTTGATTACTATTC, the PBM binding z-score was found to be 0.155.
In turn, AGAGTGAGGTTAAGATCAGGGAAACAGAATACAT returned a PBM binding z-score of 2.13.
On the same count and under the same terms, under CCAGACAGGTGAAAGGGAACTCAGTCTGGTACGC stands 3.24; under CGAACTAGGTCATGGACAGTGAATCTCCGCACGC, 6.4.
Still for that read-out and setting: the figure for CGACCTAGGTCATCCAGGACAGTGAATACATTGA is 3.43; for TAGCCTAGGTCATGCGGGCCACTATAGTGTCGGC it is 2.65; for ACTAGCAGGCCCAGTTTGGGTCACTCAAACAAAG it is 0.0503.
Still for that read-out and setting: the figure for TAGCCTAGGTCATTCAGGTGCCAGTATAGAAAGC is 2.27.
Consider ATCCCTAGGTAAAGATAGTTCAGTGAATGCAAAT, for which the PBM binding z-score is -0.104.
With CAAACTAGGGCACCGGAAGGTCAAAGTCCGCATG, the PBM binding z-score was determined as 6.02.
On the same count and under the same terms, the figure for CCCCGGAGGACAACAGGAGGTCAGAGCTGCCAGA is 0.469; for CAAACTAGGTCAAGAGGGCAAAGTCCGCTTCCCG it is 7.36.
In turn, ATCCAAAGGTCGACGAGGTGAGTATACACCGTTT came in with a PBM binding z-score of 4.16.
Same read-out and setting: the figure for TATACAGGGTCAAACGCCAGAGTACGAATGTCGA is 6.79; for ACTAGCAGGCCAAGTCTGGGTCACTCAAACAAAG it is 1.28; for GCAGACAGGTGAAACGCAGGTGACTCAGGGTGGC it is 0.413.
The sequence ATCTGTAGGTAACCAAGTTCAGTGAATGCCGAAC gave a PBM binding z-score of 0.922.
Take CTTACTGGGCCATTCAGAGGTCATTGATCATATG: the PBM binding z-score was 4.43.
Same read-out and setting: the figure for ATACCAAGGTGATCGTGAGGTCGTTCATACTAAC is 0.354; for TAGCCTAGGTCATTCAGTGGCCAGTATAGAAAGC it is 2.24.
AGTCAAAGTTCCCTAGGTAACGTAAGATTCAGCT showed a PBM binding z-score of 0.455.
TCTTGTAGATCAAGCAGGTGAAGAAAGCCTGAGT came in with a PBM binding z-score of 1.19.
Still for that read-out and setting: the figure for CCTAGTTGGTCAAAGTCACACACGCTATAGGTAC is 1.68.
Same read-out and setting: under CCTAGTTGGTCGAGGTCACACACGCTATAGGTAC stands 3.39; under GATACAGGGTCAAGGCCAGAGTTCGCGTATTGAT, 5.93.
Still for that read-out and setting: under CCAACTAGGTCAAGGACAGTGAATCTCCGCACGC stands 5.37; under TCTTGTAGATCAGCATGTTAAGAAAGCTGGCCAA, 1.52.
ACTTACGGGTCAACGAGGTTATAGCGCGCGTATA: the PBM binding z-score was found to be 5.59.
Same read-out and setting: under CGTCCAAGGTCAAAGATCAGTGAAGAGATGACGG stands 6.43; under CCTTACGGGTCGAGGTTATAGCACGGGTGGTACG, 1.01; under GCTGACAGGTGAAACGCAGGTAACTCAGGGTGGC, -0.307.
Still for that read-out and setting: under CCTACTGGTCCACGAAAGGTCATTGATTCAGTGA stands 3.07.
Turning to CCAACTGGGGCAAGGTTACCATAACGCACAGCCA, the PBM binding z-score worked out at 4.62.
In the case of GCTGCTAGGTCAGGTTGGTCACCTAACGGGTACG, the PBM binding z-score came out at 1.15.
CCGACTGGGGCAAAGGGTACCATACTCAGTACGA gave a PBM binding z-score of 7.63.
Same read-out and setting: the figure for ATCTCTAGGTAAGACTAAGTTCAGTGAAGAACGC is 1.71; for TCTATTAGTTTATTAGGGCAACCGAAACAGCGGA it is 3.07.
Sequence CCTTACGGGCCACTCCAGGTTATAGCATCGGAGT returned a PBM binding z-score of -0.281.
On the same count and under the same terms, the figure for TCTTGTAGATCAAGCACGTTAAGAAAGCCTGAGT is 1.12.

For a further experiment, the system named is PPARg:RXRa 30nM:10nM, anti-RXR (NR concentration 30 nM, RXRa partner concentration 10 nM). The experiment is described as above. The method in brief: as §1
CTACCAAGGTGGACAAGGTCGTTGATTACTATTC showed a PBM binding z-score of -0.189.
Still for that read-out and setting: the figure for AGAGTGAGGTTAAGATCAGGGAAACAGAATACAT is 0.952.
CCAGACAGGTGAAAGGGAACTCAGTCTGGTACGC yielded a PBM binding z-score of 1.06.
Same read-out and setting: under CGAACTAGGTCATGGACAGTGAATCTCCGCACGC stands 3.88.
Same read-out and setting: under CGACCTAGGTCATCCAGGACAGTGAATACATTGA stands 1.07; under TAGCCTAGGTCATGCGGGCCACTATAGTGTCGGC, 0.295.
The same measure, in the same setting: under ACTAGCAGGCCCAGTTTGGGTCACTCAAACAAAG stands -0.523; under TAGCCTAGGTCATTCAGGTGCCAGTATAGAAAGC, 0.493; under ATCCCTAGGTAAAGATAGTTCAGTGAATGCAAAT, -0.14.
For CAAACTAGGGCACCGGAAGGTCAAAGTCCGCATG, the PBM binding z-score was found to be 2.51.
Still for that read-out and setting: the figure for CCCCGGAGGACAACAGGAGGTCAGAGCTGCCAGA is -0.809; for CAAACTAGGTCAAGAGGGCAAAGTCCGCTTCCCG it is 5.56; for ATCCAAAGGTCGACGAGGTGAGTATACACCGTTT it is 1.4.
On the same count and under the same terms, the figure for TATACAGGGTCAAACGCCAGAGTACGAATGTCGA is 3.84.
Same read-out and setting: under ACTAGCAGGCCAAGTCTGGGTCACTCAAACAAAG stands 0.18.
Consider GCAGACAGGTGAAACGCAGGTGACTCAGGGTGGC, for which the PBM binding z-score was -0.264.
The same measure, in the same setting: the figure for ATCTGTAGGTAACCAAGTTCAGTGAATGCCGAAC is 0.0596; for CTTACTGGGCCATTCAGAGGTCATTGATCATATG it is 2.21; for ATACCAAGGTGATCGTGAGGTCGTTCATACTAAC it is -0.0192.
The same measure, in the same setting: under TAGCCTAGGTCATTCAGTGGCCAGTATAGAAAGC stands 0.522; under AGTCAAAGTTCCCTAGGTAACGTAAGATTCAGCT, 0.0394.
On the same count and under the same terms, under TCTTGTAGATCAAGCAGGTGAAGAAAGCCTGAGT stands 2.61.
Regarding CCTAGTTGGTCAAAGTCACACACGCTATAGGTAC, the PBM binding z-score is 0.915.
Same read-out and setting: under CCTAGTTGGTCGAGGTCACACACGCTATAGGTAC stands 0.788; under GATACAGGGTCAAGGCCAGAGTTCGCGTATTGAT, 2.4.
As to CCAACTAGGTCAAGGACAGTGAATCTCCGCACGC, the PBM binding z-score was determined as 3.19.
Still for that read-out and setting: the figure for TCTTGTAGATCAGCATGTTAAGAAAGCTGGCCAA is 2.44; for ACTTACGGGTCAACGAGGTTATAGCGCGCGTATA it is 2.17; for CGTCCAAGGTCAAAGATCAGTGAAGAGATGACGG it is 3.08.
Turning to CCTTACGGGTCGAGGTTATAGCACGGGTGGTACG, the PBM binding z-score is -0.146.
On the same count and under the same terms, under GCTGACAGGTGAAACGCAGGTAACTCAGGGTGGC stands -0.779; under CCTACTGGTCCACGAAAGGTCATTGATTCAGTGA, 0.699.
On the same count and under the same terms, under CCAACTGGGGCAAGGTTACCATAACGCACAGCCA stands 2.01; under GCTGCTAGGTCAGGTTGGTCACCTAACGGGTACG, -0.264.
On the same count and under the same terms, the figure for CCGACTGGGGCAAAGGGTACCATACTCAGTACGA is 6.97.
The sequence ATCTCTAGGTAAGACTAAGTTCAGTGAAGAACGC had a PBM binding z-score of 0.577.
The same measure, in the same setting: under TCTATTAGTTTATTAGGGCAACCGAAACAGCGGA stands 3.87.
The same measure, in the same setting: under CCTTACGGGCCACTCCAGGTTATAGCATCGGAGT stands -0.409; under TCTTGTAGATCAAGCACGTTAAGAAAGCCTGAGT, 2.5.
